Source: PubChem BioAssay (National Center for Advancing Translational Sciences (NCATS))
Tau ThT inhib – inhibitors of human tau fibril formation, thioflavin T binding; P10636; recombinant tau K18 P301L, heparin-induced fibrillization, ThT fluorescence; Potency, µM (top dose mostly 57.4 µM), inactives show top-dose activity, negative = inhibition, most hits filed as inhibitors; 2.1% of 270,000 active; further: nearly all actives have a fitted effect of over 55% in size
Target sequence (P10636 561-689 P618L limits assumed): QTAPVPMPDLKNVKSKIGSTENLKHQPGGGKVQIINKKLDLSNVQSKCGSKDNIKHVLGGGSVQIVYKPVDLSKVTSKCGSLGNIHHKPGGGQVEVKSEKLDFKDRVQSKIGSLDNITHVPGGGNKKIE
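ThT emission at 510 nm, taken 1 hr after adding 30 uM dye, quantifies aggregates formed when 20 uM heparin acts on human tau K18 P301L for 6 hr at 37 C.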
Tau fluor cs – counter-screen for tau fibril formation inhibitors; tau K18 P301L Alexa594 fluorescence, heparin fibrillization; Potency, µM (titrated, usually from 57.7 µM), inactives show at the highest dose activity change, negative = decrease; 0.93% of 280,000 active; AID 1463; further: nearly all actives have a fitted effect of over 55% in size
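Human tau K18 P301L (15 uM unlabeled, 0.24 uM Alexa 594-labeled) in 100 mM sodium acetate pH 7 with 20 uM heparin, 6 hr at 37 C. ThT 30 uM added, 1 hr ambient; Alexa 594 FP and total fluorescence read at 555/632 nm.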
Tau FP inhib – tau fibrillization inhibition (FP); K18 P301L tau heparin fibrillization, Alexa594 FP, 6 h; P10636; 0.39% of 280,000 active; Potency, µM (top dose mostly 57.7 µM), inactives show top-dose activity, negative = inhibition, usual class: inhibitors; further: nearly all actives have a fitted effect of over 55% in size
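Compound effects on tau fibrillization are measured by Alexa 594 fluorescence polarization (ex 555, em 632 nm). K18 P301L tau is used at 15 uM with 0.24 uM labeled tracer, and 20 uM heparin induces aggregation over 6 hr at 37 C.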
VP16 counter – Gal4-VP16 reporter inhibition counter-screen; Drosophila S2 Gal4-VP16 UAS-luciferase, luminescence, 20 h; Potency, µM (titrated, usually from 53.6 µM), for inactives: top-dose activity, negative = inhibition, usual class: inhibitors; 3.5% of 310,000 active; AID 2546;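 further: Gal4-VP16 expression switched on by copper sulfate through the metallothionein promoter; nearly all actives have a fitted effect of over 50% in size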
RORgamma inh – blocks mouse ROR gamma transcriptional activity; P51450; Drosophila S2 Gal4-RORgamma UAS-luciferase reporter, 20 h; Potency, µM (titrated, usually from 53.6 µM), for inactives: top-dose activity change, negative = inhibition, actives largely listed as inhibitors; 5.4% of 310,000 active; AID 2551; further: nearly all actives have a fitted effect of over 60% in size
Target sequence (P51450 whole entry, looked up, the tested form may be a part): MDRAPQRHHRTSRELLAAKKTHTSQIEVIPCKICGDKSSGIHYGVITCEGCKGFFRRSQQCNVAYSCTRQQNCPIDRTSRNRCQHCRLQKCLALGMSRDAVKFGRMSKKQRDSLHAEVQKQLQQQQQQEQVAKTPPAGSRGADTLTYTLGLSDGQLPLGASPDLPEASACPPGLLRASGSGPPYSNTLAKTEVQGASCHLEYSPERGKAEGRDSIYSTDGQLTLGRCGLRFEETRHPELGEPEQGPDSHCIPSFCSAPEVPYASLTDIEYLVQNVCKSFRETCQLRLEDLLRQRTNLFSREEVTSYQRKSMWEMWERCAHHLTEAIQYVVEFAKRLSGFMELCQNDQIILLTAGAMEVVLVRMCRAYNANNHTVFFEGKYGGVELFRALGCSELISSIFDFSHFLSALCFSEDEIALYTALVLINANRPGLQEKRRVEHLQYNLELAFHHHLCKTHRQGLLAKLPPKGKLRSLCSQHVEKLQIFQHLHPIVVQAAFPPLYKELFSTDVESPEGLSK
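Schneider cells (Drosophila), stable Gal4 DBD–ROR gamma + UAS-luc; 1 hr cmpd preincubation; Cu2+ induction 700 uM final; 20 hr ambient; luminescence.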
* hit, by the source's call; ? = inconclusive; · = not tested or not shown; [ ] = dose if it differs, or a comment. A selection: hits, their analogues and other compounds. The true share with any hit is near 7.3%. The call rests on the fitted dose curve; in most records, active means well fitted curve in the direction sought with a large enough effect; inconclusive means small, poorly fitted or top-dose-only effect, or another doubt; inactive means no such curve, though single readings can be large; an effect the other way counts as inactive or inconclusive. On the % scale 0 is the no-effect control and ±100 the full control effect; potency means the concentration at half of the fitted maximal effect.

SMILES	Tau ThT inhib	Tau fluor cs	Tau FP inhib	VP16 counter	RORgamma inh
C=C1CC2C3C=C(C)C4=CC(=O)CCC4(C)C3CCC2(C)[C@@]1(OC(C)=O)C(C)=O (some centres not stated)	·	·	·	-9%	-2%[10 µM]
CCOc1ccccc1NC(=O)Cc1noc2ccc(C)cc12	?	-20%	-10%	·	·
O=C(Nc1ccccc1)C12CC1/C(=N\O)c1ccccc1O2 (configuration not stated)	-5%	-16%	-3%	·	·
O=c1c2cc(Cl)ccc2nc(-c2ccccc2Cl)n1O	-1%	3%	2%	20µM*	?
CCOC(=O)/C(=N\Nc1ccc(OC)cc1)c1csc(Nc2ccccc2)n1	?	7.1µM*[quencher]	?	?	?
O=C(NC(=S)Nc1ccc(N2CCOCC2)cc1)c1cccc(Cl)c1Cl	·	·	·	5µM*	3.2µM*
CCOCCc1nn2c(=O)cc(COC(=O)c3ccco3)nc2s1	-5%	6%	5%	·	·
Fc1ccc(/C=N/NC(=S)Nc2ccc(Cl)cc2Cl)cc1	5%	0%	-2%	?	?
CC(=O)N1CCN(c2nc(CC(C)C)c3c(c2C#N)CCC3)CC1	-10%	-5%	-3%	1%	12%
Cc1ccc(S(=O)(=O)N2CN(Cc3ccco3)c3nc4ccccc4nc32)cc1	-19%	-7%	-3%	-15%	38%
Cc1cccc(NC(=O)c2ccc(NCCc3ccccc3)c([N+](=O)[O-])c2)c1	-11%	-9%	-13%	-8%	?
Clc1ccc(Nc2c3c(nc4ncnn24)CCC3)cc1	9%	6%	4%	-17%	?
CC(=O)Cn1nnc2sc3c(c2c1=O)CCC(C(C)(C)C)C3 (configuration not stated)	-3%	-9%	2%	?	19%
C=CCOc1c(Cl)cc(CNn2cn[nH]c2=S)cc1OC	0%	-4%	-4%	?	8.9µM*
Cc1cccc(C(=O)NC(C)C(c2cccs2)N2CCOCC2)c1 (configuration not stated)	·	3%	1%	10%	15%
O=C(NCc1nc(-c2ccc(C(F)(F)F)cc2)no1)Nc1cc(Cl)cc(Cl)c1	·	?	16µM*	?	25%
O=C(O)CCN1C(=O)/C(=C2\C(=O)N(Cc3ccccc3Cl)c3ccccc32)SC1=S	·	·	·	1%	-1%
O=C(N/N=C/C=C/c1ccccc1)c1cc2c(ccc3ccccc32)o1	?	4%	-9%	?	7.1µM*
CC(C)c1c(O)ccc2c1CCC1C(C)(C)CCC[C@@]21C (some centres not stated)	?	?	-14%	10µM*	?
CCn1cc(/C=C(\NC(=O)c2cc(OC)c(OC)c(OC)c2)C(=O)NCCCn2ccnc2)c2ccccc21	2%	-3%	-4%	·	·
O=C(NC(=S)Nc1cccc([N+](=O)[O-])c1)c1ccccc1	?	-28%	?	-6%	?
CC(C)(C)c1ccc(C(=O)Nc2ccc(C(=O)NCc3cccnc3)cc2)cc1	·	·	·	28µM*	?
CCOC(=O)[C@@H]1[C@H]2COc3ccccc3[C@@H]2N2C(=O)N(c3ccc(F)cc3)C(=O)[C@@]12C	·	·	·	-7%	13µM*
N#CC1=C(S)N(c2ccc(F)cc2)C2(CCCCC2)NC1=O	32µM*	-18%	28µM*	-79%	?
CO/N=C/c1ccc(N2CCN(C(=O)c3ccc(F)cc3)CC2)c([N+](=O)[O-])c1	?	-6%	5%	8.9µM*	?
SMILES	Tau ThT inhib	Tau fluor cs	Tau FP inhib	VP16 counter	RORgamma inh
CCOc1ccc2nc(NC(=O)c3ccccn3)sc2c1	?	-18%	-7%	2.8µM*	0.71µM*
Oc1ccc(N=Cc2ccc(OCc3ccccc3)cc2)cc1	4µM*	?	13µM*	?	-38%
O=C(CCCn1c(=S)[nH]c2cc3c(cc2c1=O)OCO3)N1CCN(c2ccccc2F)CC1	?	-28%	3%	7.9µM*	13µM*
Cc1ccc(/C=N/N=C2/NC(=O)CS2)o1	?	-5%	-3%	?	13µM*
O=C(c1cc(-c2cccc(O)c2)on1)N1CCCC1	·	·	·	-12%	7%
Cc1ccc(/C=N/NC(=O)c2cc(C)oc2C)cc1	?	-18%	-5%	?	-42%
CC(C)N(Cc1ccccc1)C(=S)Nc1ccc(F)cc1	2%	1%	8%	-1%	-44%
O=C(c1nnsc1S(=O)c1ccc(Cl)cc1)N1CCOCC1 (configuration not stated)	?	-13%	?	3.5µM*	1.1µM*
CCCCC(=O)Nc1ccc(C(=O)NNC(=S)NC(=O)c2ccco2)cc1	?	-12%	0%	20%	13%
CCOC(=O)C1(CCc2ccccc2)CCN(Cc2nccn2CC)CC1	3%	7%	-5%	11µM*	7.1µM*
O=c1c(-c2cc(F)cc(F)c2)nc2cnc(N3CCOCC3)nc2n1C1CC1	·	·	·	-16%	-12%
CCOc1ccc(/C=N/NC(=O)CN2CCSCC2)cc1	-16%	-1%	3%	-4%	-2%
CCN(CC)C(=O)c1sc2c(c1C)c(=O)n(Cc1ccccc1)c(=O)n2CC(=O)Nc1ccc(OC)cc1	20%	-26%	-11%	·	·
Cc1ccc(NC(=O)Nc2cccc([N+](=O)[O-])c2)cc1F	?	5.6µM*[quencher]	?	?	?
CC(=O)Nc1ccc(S(=O)(=O)Nc2cc(C)cn(Cc3ccccc3)c2=O)cc1	·	·	·	-22%	?
O=C(CSc1oc(-c2ccccc2)nc1S(=O)(=O)c1ccc(Br)cc1)c1ccccc1	1%	?	?	·	·
CCN=c1scc(-c2ccco2)n1/N=C/c1ccc(OC)c(O)c1	10µM*	16µM*[quencher]	?	30%	-32%
CCOc1cc(CNc2ccc(O)cc2)cc(Br)c1OCc1ccccc1	?	8.9µM*[quencher]	-1%	·	·
C=CCn1c(-c2csc3c2CCC(C)C3)n[nH]c1=S (configuration not stated)	-15%	-6%	-2%	2.5µM*	1.4µM*
Cc1ccc(C)n1-c1ccc(N2CCOCC2)c([N+](=O)[O-])c1	?	-25%	-6%	6%	-3%
S=c1[nH]nc(COc2ccccc2)n1/N=C/c1ccccc1Br	·	·	·	?	8.9µM*
CCCCCCC#CC1C=CC(OC(C)=O)C(COC(C)=O)O1 (configuration not stated)	?	-15%[11.6 µM]	-9%[11.6 µM]	-18%[10 µM]	7%[10 µM]
